Experimental findings from PubChem BioAssay (Tox21) are described below.

Results filed as inconclusive are left out. Where a call stands in place of a potency, no number is given. A number with no mark means an inactive call. Activity calls are given as the source filed them. Calls come from the whole dose curve; as a rule, active = well fitted cell-killing curve with a large enough effect in the repeat runs; inconclusive = weak or mixed curves, or effect the other way; inactive = flat fitted curve, though single readings scatter.

The first experiment can be described thus: cAMP Responsive Elements (CRE) small molecule antagonists, cell-based qHTS assay: qHTS cell viability counter screen (AID 2060913). Note: nearly all actives have a fitted effect of over 40% in size. The note with it: CRE-bla HEK293T viability, CellTiter-Glo luminescence, 5 h; series mostly up to 92.4 µM. The essentials:
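HEK293T CRE-bla, 2,000 cells/well, 18 h preincubation; cpd in DMSO + NKH477 0.25 uM final, 3 h 37 C/5% CO2; LiveBLAzer 2 h RT, then CellTiter-Glo 30 min RT, luminescence.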
Consider `CCC(Cl)CC(Cl)C(Cl)C(Cl)C(Cl)C(C)Cl` (stereo not drawn), for which the viability change, negative = cytotoxic is -10.4% [at 18.9 µM]. For `CCC(=O)Oc1ccc(/C(CC)=C(\CC)c2ccc(OC(=O)CC)cc2)cc1`, the Potency result was “inactive”. As to `CC(C)C(=O)OCCOc1ccccc1`, the Potency entry was “inactive”. On the same count and under the same terms, then `Cc1nccn1CC1CCc2c(c3ccccc3n2C)C1=O` (stereo not drawn), with “inactive”; and `O=C(O)[C@@H]1CSCN1`, with “inactive”; and `CC(=O)[C@H]1CC[C@H]2[C@@H]3CC=C4C[C@@H](O)CC[C@]4(C)[C@H]3CC[C@]12C`, with “inactive”. Take `NNc1nncc2ccccc12`: the Potency result was “inactive”. With `CC(C)(C)c1cc(CO)cc(C(C)(C)C)c1O`, the Potency result was “inactive”. With `Cc1cc(NS(=O)(=O)c2ccc(N)cc2)nc(C)n1`, the Potency entry is “inactive”. As for `c1ccc(OCc2ccc(CCCN3CCOCC3)cc2)cc1`, the Potency result is “inactive”. As to `O=C(O)CCCC(=O)O`, the Potency result is “inactive”.

In the case of `O=c1[nH]c(=O)n([C@H]2O[C@H](CO)[C@@H](O)[C@@H]2O)cc1/C=C\Br`, the Potency entry was “inactive”. For `COC(=O)CC(C)CCC=C(C)C` (stereo not drawn), the Potency entry was “inactive”.

On to `CC(=O)Oc1cc(C(C)C)c(OCCN(C)C)cc1C`, for which the Potency result is “inactive”. Turning to `CC(=O)CC/C=C(\C)CCC=C(C)C`, the Potency result is “inactive”. With `CCO[Si](CCCNC(N)=O)(OCC)OCC`, the Potency result was “inactive”.

In the case of `O=C(O)c1cccc(C[C@@H]2COc3ccc(OCc4nc5cc(F)ccc5s4)cc3[C@@H]2O)c1`, the Potency entry is “inactive”. Turning to `COc1ccc2sc(C(=O)Nc3nnn[nH]3)c(OC(C)C)c2c1`, the Potency entry is “inactive”.

The next experiment is described as follows: cAMP Responsive Elements (CRE) small molecule agonists, cell-based qHTS assay: qHTS cell viability counter screen (AID 2060914). Note: nearly all actives have a fitted effect of over 50% in size. The following applies: CRE-bla HEK293T viability, CellTiter-Glo luminescence, 5 h; series mostly up to 92.4 µM. The procedure, abridged: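 In the same wells as the reporter read, viability of CRE-bla HEK 293T cells was quantified by CellTiter-Glo luminescence after a 3 h compound exposure.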
Regarding `C[C@]12C=CC(=O)C=C1CC[C@H]1[C@@H]3C[C@@H](O)[C@](O)(C(=O)CO)[C@@]3(C)C[C@H](O)[C@@]12F`, the Potency entry was “inactive”. As to `O=C(O)CCCCCC(=O)O`, the Potency entry was “inactive”. With `Nc1nc(F)nc2c1ncn2[C@@H]1O[C@H](CO)[C@@H](O)[C@@H]1O`, the Potency result was “inactive”. In the case of `O=C1c2ccccc2C(=O)C1c1nc2ccccc2c(Br)c1O`, the Potency entry is “inactive”. In the case of `CCN(CC)CCNC(C(=O)OCCC(C)C)c1ccccc1` (stereo not drawn), the Potency result is “inactive”. With `Sc1nc2ccccc2s1`, the Potency entry is “inactive”. As for `CCCCCCCC/C=C\CCCCCCCC(=O)OCCO`, the Potency entry was “inactive”.

Turning to `O=C(O)Cc1ccccc1Oc1ccc(Cl)cc1Cl`, the Potency result is “inactive”. For the compound `CC(C)(c1ccc(O)cc1)c1ccc(O)cc1`, the Potency entry was “inactive”. For `CCCCCCOC(=O)CC(CC(=O)OCCCCCC)(OC(=O)CCC)C(=O)OCCCCCC`, the Potency result is “inactive”. As to `CC(C)OC(C)C`, the Potency result is “inactive”.

As to `C=C(C)C(=O)OCCCCCCCCCCCCC`, the Potency entry was “inactive”.

As for `CCCCCCOC(=O)c1ccc(O)cc1`, the Potency result was “inactive”. Same read-out and setting: next, `CC(=O)N[C@@H](CO)C(=O)N[C@@H](CC(=O)O)C(=O)N[C@@H](CCCCN)C(=O)N1CCC[C@H]1C(=O)O`: “inactive”. Take `SC1CCCC1`: the Potency entry was “inactive”.

Turning to `CCOC(=O)C(=O)CCCCCCl`, the Potency result was “inactive”. Same read-out and setting: then `Nc1ccc(F)cc1`, with “inactive”; and `CN1C(CCl)Nc2cc(Cl)c(S(N)(=O)=O)cc2S1(=O)=O` (stereo not drawn), with “inactive”; and `CCCCCC1Nc2cc(C(F)(F)F)c(S(N)(=O)=O)cc2S(=O)(=O)N1` (stereo not drawn), with “inactive”. On the same count and under the same terms, next, `O=C1O[C@H]([C@H](O)CO)C(O)=C1O`: “inactive”. For the compound `N#Cc1nc(Cl)c(Cl)c(Cl)c1Cl`, the Potency result was “inactive”. In the case of `C#Cc1cccc(Nc2ncnc3cc(OCCOC)c(OCCOC)cc23)c1`, the Potency entry was “inactive”.

Regarding `CCC(Cl)CC(Cl)C(Cl)C(Cl)C(Cl)C(C)Cl` (stereo not drawn), the activity change, negative = cytotoxicity is -0.221% [at 18.9 µM]. With `CCC(=O)Oc1ccc(/C(CC)=C(\CC)c2ccc(OC(=O)CC)cc2)cc1`, the Potency entry was “inactive”. Consider `CC(C)C(=O)OCCOc1ccccc1`, for which the Potency entry was “inactive”.

Take `Cc1nccn1CC1CCc2c(c3ccccc3n2C)C1=O` (stereo not drawn): the Potency result is “inactive”.

Turning to `O=C(O)[C@@H]1CSCN1`, the Potency result was “inactive”. Regarding `CC(=O)[C@H]1CC[C@H]2[C@@H]3CC=C4C[C@@H](O)CC[C@]4(C)[C@H]3CC[C@]12C`, the Potency result was “inactive”. On to `NNc1nncc2ccccc12`, for which the Potency entry is “inactive”.

With `CC(C)(C)c1cc(CO)cc(C(C)(C)C)c1O`, the Potency entry is “inactive”. `Cc1cc(NS(=O)(=O)c2ccc(N)cc2)nc(C)n1`: the Potency result is “inactive”. In the case of `c1ccc(OCc2ccc(CCCN3CCOCC3)cc2)cc1`, the Potency entry is “inactive”. Take `O=C(O)CCCC(=O)O`: the Potency result was “inactive”. Take `O=c1[nH]c(=O)n([C@H]2O[C@H](CO)[C@@H](O)[C@@H]2O)cc1/C=C\Br`: the Potency entry was “inactive”. With `COC(=O)CC(C)CCC=C(C)C` (stereo not drawn), the Potency entry was “inactive”.

Take `CC(=O)Oc1cc(C(C)C)c(OCCN(C)C)cc1C`: the Potency entry is “inactive”. As for `CC(=O)CC/C=C(\C)CCC=C(C)C`, the Potency entry is “inactive”. Turning to `CCO[Si](CCCNC(N)=O)(OCC)OCC`, the Potency result is “inactive”. As for `O=C(O)c1cccc(C[C@@H]2COc3ccc(OCc4nc5cc(F)ccc5s4)cc3[C@@H]2O)c1`, the Potency result was “inactive”. Turning to `COc1ccc2sc(C(=O)Nc3nnn[nH]3)c(OC(C)C)c2c1`, the Potency result was “inactive”.
